# Bioassay records deposited in PubChem BioAssay by National Center for Advancing Translational Sciences (NCATS).
# VDR inh: vitamin D3 receptor (human) inhibition | AID 504847 | 400,000 tested, 0.93% active | VDR-SRC2-3 peptide fluorescence polarization, 2 h | P11473 | Potency, µM, for the others: max response, negative = inhibition, hits mostly inhibitors; further: potency means the concentration at half of the fitted maximal effect; on the % scale 0 is the no-effect control and ±100 the full control effect
#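 Fluorescence polarization assay of small-molecule disruption of VDR binding to coregulator peptide SRC2-3. Compounds and controls pin-transferred, then read after 2 h incubation at ambient room temperature.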
# PI5P4Ka inh: PI5P4K alpha (human) kinase inhibition | PI5P4Kalpha enzyme, ADP-Glo luminescence, 60 min; stronger effect = lower value | 330,000 tested, 1.2% active | max response, %; active means max response of -50% or lower; inconclusive means between -30% and -50%; inactive means -30% or higher; further: value at the top dose of about 77 µM; on the % scale 0 is the no-effect control and ±100 the full control effect
# Target sequence (P48426 whole entry, looked up): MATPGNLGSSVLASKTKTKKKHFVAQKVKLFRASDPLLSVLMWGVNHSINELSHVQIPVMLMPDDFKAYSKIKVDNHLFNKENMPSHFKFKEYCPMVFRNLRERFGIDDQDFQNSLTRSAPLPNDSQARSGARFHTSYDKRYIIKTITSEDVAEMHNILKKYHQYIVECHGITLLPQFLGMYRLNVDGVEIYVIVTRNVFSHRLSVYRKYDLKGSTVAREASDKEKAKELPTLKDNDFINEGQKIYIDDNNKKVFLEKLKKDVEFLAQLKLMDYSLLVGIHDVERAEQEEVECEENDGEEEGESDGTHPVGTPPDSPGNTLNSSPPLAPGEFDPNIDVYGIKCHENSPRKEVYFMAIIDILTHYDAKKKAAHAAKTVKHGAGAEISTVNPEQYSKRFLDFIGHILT
#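 ADP-Glo luminescence end-point after a 60 min room-temperature kinase reaction. PI5P4Kalpha and substrate in HEPES pH 7.4 buffer with EGTA, 0.1% CHAPS and 5% DMSO; ATP at 5 microM final.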
# GCN5L2 inh: GCN5L2 (KAT2A) acetyltransferase inhibition | 390,000 tested, 0.21% active | Potency, µM (series often up to 58.9 µM), without a hit: at the highest dose activity change, negative = inhibition, most hits filed as inhibitors | Q92830 | GCN5L2 HAT assay, ThioGlo1 CoA-SH fluorescence; further: potency means the concentration at half of the fitted maximal effect; on the % scale 0 is the no-effect control and ±100 the full control effect
#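 ThioGlo1-coupled HAT assay: 20nM GCN5L2, 70uM acetyl-CoA, 75uM H3(1-25) peptide, pH 7.5. Fluorescence read at 340/540nm at start and after 20 min at room temperature.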
# Rango dissoc inh: inhibition of RanGTP-driven Rango-importin beta dissociation. Biochemical FRET Rango-importin beta, RanGTP-induced dissociation. Potency, µM (top dose mostly 46.1 µM), for inactives: top-dose activity change, negative = inhibition. 340,000 tested, 0.071% active. O95149+P62826; calls by dose curve; further: potency means the concentration at half of the fitted maximal effect; % of control where 0% means no effect; nearly all actives have a fitted effect of over 45% in size
#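 Compounds sat 5 min at room temperature with 0.1 uM Rango biosensor plus 0.25 uM importin beta, then FRET pre-read. RanGTP-RCC1 (0.6 uM Ran, 2mM GTP, 0.2 uM RCC1) added for 45 min, and the CFP/YFP post-read measured blocked complex dissociation.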
# PLK1 PBD inh: inhibitors of human PLK1 polo-box domain binding. AID 720504. Potency, µM, for inactives: max response, negative = inhibition, hits mostly inhibitors. 360,000 tested, 2.8% active. Plk1 PBD binding of FITC phosphopeptide, fluorescence polarization. P53350; further: potency means the concentration at half of the fitted maximal effect; series mostly up to about 57 µM; on the % scale 0 is the no-effect control and ±100 the full control effect; nearly all actives have a fitted effect of over 65% in size
# Rango complex inh: Rango-importin beta binding inhibition | Rango CFP/YFP FRET sensor + importin beta, 45 min | Potency, µM (highest dose often 92.2 µM), for the others: at the highest dose inhibition of complex formation | 340,000 tested, 0.031% active | AID 540263; calls by dose curve;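 further: potency means the concentration at half of the fitted maximal effect; 0% = DMSO wells and 100% = buffer wells lacking importin beta; nearly all actives have a fitted effect of over 15% in size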
#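 Inhibition scored from the CFP 486 nm/YFP 530 nm FRET ratio 45 min after adding 0.125 microM importin beta to 50 nM Rango biosensor preincubated 5 min with compound (room temperature, PBS with DTT, Tween-20, BSA). No-importin wells as positive control.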
# ADP-Glo counter: interferes with ADP-Glo detection without enzyme present; shares compounds with PI5P4Ka inh; ADP-Glo detection counter-screen, luciferase luminescence, no enzyme; Potency, µM (doses to about 76.9 µM), without a hit: top-dose activity change, negative = inhibition, actives largely listed as inhibitors; 1,100 tested, under 10 active
# Active calls of the source: *; ? = inconclusive; nt = no result shown. Rows were chosen to be rich in hits. Some 3.6% of all compounds tested hit in one or more screens of this group. Unless noted, the call rests on the fitted dose curve; in most records, active means well fitted curve in the direction sought with a large enough effect; inconclusive means small, poorly fitted or top-dose-only effect, or another doubt; inactive means no such curve, though single readings can be large; an effect the other way counts as inactive or inconclusive.
SMILES,VDR inh,PI5P4Ka inh,GCN5L2 inh,Rango dissoc inh,PLK1 PBD inh,Rango complex inh,ADP-Glo counter
Cc1cc(C)c2c(-n3cccc3)c(C(=O)NCCc3ccccc3)sc2n1,11.1%,nt,-1.6%,nt,nt,nt,nt
O=C(NCc1ccco1)C1CC(=O)N(c2ccc(Cl)cc2)C1 (stereo not drawn),-8.3%,2.4,-7.8%,1.3%,-8.1%,0.5%,nt
CSCCOC(=O)c1[nH]c2c(c1C)C(=O)CC(c1ccco1)C2 (stereo not drawn),-14.1%,-66.1*,-23.8%,-9.8%,-28.7%,0.4%,4.8%
O=C(Nc1ccc(C(=O)O)cc1)/C(=C\c1ccco1)NC(=O)c1ccccc1,-10.9%,-8.6,1.6%,-3.9%,-12.6%,3.8%,nt
CC(C)(C)OC(=O)N(c1cccc2cccnc12)S(=O)(=O)c1ccccc1Br,-15.0%,nt,nt,nt,nt,nt,nt
Cc1ccc2c(CC(=O)OCC(=O)N(CC(C)C)c3c(N)n(Cc4ccccc4)c(=O)[nH]c3=O)coc2c1,13.4%,-58.9*,-8.9%,-8.1%,-13.4%,?,-0.9%
CCNc1ncc2nc(-c3ccccc3)c(=O)n(Cc3cccc(OC)c3)c2n1,-5.3%,nt,-8.4%,nt,nt,nt,nt
CN(CC(=O)Nc1c(Cl)cccc1Cl)C(=O)c1cccc(-n2cccc2)c1,-2.7%,-78.0*,-25.7%,22.8%,?,-2.4%,0.9%
CC[C@H](C)[C@H](NC(=O)[C@H](C)NC(=O)CNC(=O)[C@H](CCCN=C(N)N)NC(=O)[C@H](C)NC(=O)[C@H](CC(C)C)NC(=O)[C@H](CCC(=O)O)NC(=O)[C@H](CC(C)C)NC(=O)[C@H](C)NC(=O)[C@@H](N)CCC(=O)O)C(=O)N[C@@H](Cc1ccccc1)C(=O)N[C@@H](CCC(N)=O)C(=O)N[C@@H](C)C(=O)O,-3.5%,nt,0.0%,nt,nt,nt,nt
CSc1nc(N)c2ncn([C@@H]3O[C@H](COP(=O)(O)OP(=O)(O)O)C(O)[C@H]3O)c2n1 (stereo partly drawn),2.2%,nt,-16.8%,nt,nt,nt,nt
CCC(C)COC(=O)c1ccc(C(=O)O)cc1 (stereo not drawn),-8.6%,-63.8*,-2.0%,11.0%,-16.3%,-1.5%,-9.6%
CCCSc1ncc(Cl)c(C(=O)Nc2c(C(=O)Nc3ccc(C)cc3)oc3ccccc23)n1,4.2%,nt,-4.2%,nt,nt,nt,nt
O=C(Nc1ccc(Cl)cc1)Nc1ccccc1CC[N+](=O)[O-],?,-78.9*,-2.4%,6.7%,3.36µM*,0.2%,-3.3%
CCOC(=O)N1C(=O)NC(=O)C1c1ccccc1 (stereo not drawn),-3.3%,2.5,nt,-4.2%,-7.4%,-3.4%,nt
CC1Cc2ccccc2N1C(=O)CNc1cccc(S(=O)(=O)N2CCCC2)c1 (stereo not drawn),25.1µM*,-66.3*,-16.1%,-14.9%,3.77µM*,2.9%,-4.5%
COc1cc(CNc2ccc(N3CCCC3)cc2)cc(Cl)c1OC,5.62µM*,-66.1*,9.7%,-8.9%,21.2µM*,?,-4.1%
Cc1ccc(NCC(=O)Nc2ccc(Br)cc2)cc1C,-5.2%,-2.8,-15.1%,-11.9%,-1.1%,?,6.3%
CCCCn1c(=O)[nH]c(=O)c2c1nc(-c1ccc(-c3ccccc3Br)o1)n2CC,-10.3%,-52.5*,-8.6%,-0.7%,-18.7%,0.3%,-1.5%
Cc1ccc(C(=O)Nc2onc3c2CCCC3)cc1,-6.3%,nt,-14.0%,nt,nt,nt,nt
CCN(CC)CCOC(=O)C(c1ccccc1)c1ccccc1,-15.1%,-0.9,-3.8%,3.2%,-4.5%,-1.0%,nt
CCOC(=O)C1(C)CCCN(C(=O)c2ccccc2C(F)(F)F)C1 (stereo not drawn),nt,-79.4*,nt,nt,-11.3%,nt,-5.2%
COCc1cc(=O)n2[nH]c(-c3ccsc3-n3c(C)ccc3C)cc2n1,-0.3%,-53.9*,-9.1%,-17.3%,?,-2.0%,0.0%
CC(=O)Nc1ccc(NCC(O)COc2ccccc2)cc1 (stereo not drawn),-5.8%,-0.2,-1.4%,1.7%,0.9%,1.8%,nt
COc1ccc(S(=O)(=O)N/N=C\c2ccccc2F)cc1,7.5%,2.1,-29.0%,4.7%,-18.9%,-0.9%,nt
Cc1ccc(CNC(=O)c2ccc(-n3cccc3)cc2)cc1,-3.8%,-90.3*,?,-27.7%,?,?,3.8%
SMILES,VDR inh,PI5P4Ka inh,GCN5L2 inh,Rango dissoc inh,PLK1 PBD inh,Rango complex inh,ADP-Glo counter
S=C(NCc1ccco1)NCc1ccco1,?,-75.7*,nt,-4.6%,5.97µM*,-3.9%,-0.3%
CCc1ccc(OCC(=O)Nc2cc(-c3ccc(C)cc3)no2)cc1,7.9%,nt,-20.4%,nt,nt,nt,nt
CCOC(=O)c1c(C)[nH]c(C(=O)CSc2nnc(-c3cccs3)n2Cc2ccccc2)c1C,-1.9%,nt,-5.1%,-1.3%,1.5%,0.6%,nt
O=C(c1cccc(-n2cccc2)c1)N1CCN(S(=O)(=O)c2ccccc2)CC1,-15.5%,-68.5*,?,3.3%,?,?,2.8%
COc1cccc(NS(=O)(=O)c2ccc3c(c2)C2C=CCC2C(c2ccc(C(=O)O)cc2)N3)c1 (stereo not drawn),?,-66.3*,?,-19.4%,?,?,-7.5%
CCC(CC)C(=O)N1CCc2cc(OC)c(OC)cc2C1COc1ccc2c(C)cc(=O)oc2c1 (stereo not drawn),6.1%,nt,-2.4%,nt,nt,nt,nt
O=C(N/N=C/c1ccc(-c2ccccc2[N+](=O)[O-])o1)c1cncc(Br)c1,?,-27.5,-10.3%,?,-17.6%,-0.4%,nt
COCCN(C(=O)COC(=O)c1cc2c(s1)CCCC2)c1c(N)n(Cc2ccccc2)c(=O)[nH]c1=O,-14.0%,-56.3*,-7.9%,-13.0%,-1.8%,1.8%,-3.0%
O=C(COC(=O)c1cncc(Br)c1)NC1CC1,-21.2%,nt,-2.1%,0.1%,-6.8%,3.4%,nt
CCOC(=O)C1(C)CCCN(C(=O)c2ccccc2F)C1 (stereo not drawn),nt,4.5,nt,nt,-6.3%,nt,nt
O=C(c1ccc(F)cc1)N1CCN(Cc2ccccc2)CC1,-17.8%,-4.9,-7.5%,12.0%,-11.0%,0.4%,nt
Cc1ccc(C)c(N2CCN(C(=O)CCS(=O)(=O)c3ccc4c(c3)CC(=O)N4C)CC2)c1,4.4%,nt,-3.2%,nt,nt,nt,nt
CCOc1ccc(N2CC(NC(=O)C3CCCCC3)CC2=O)cc1 (stereo not drawn),10.1%,nt,9.1%,nt,nt,nt,nt
N#C/C(=C\c1ccc(Cl)cc1)C(=O)NCC1CCCO1 (stereo not drawn),?,nt,-7.2%,nt,nt,nt,nt
Cc1ccc(NC(=O)Nc2cccs2)cc1,-1.2%,-54.4*,1.0%,?,-8.6%,?,2.9%
O=C(NC(c1ccc(Cl)cc1)c1cc(Cl)c2cccnc2c1O)c1cccnc1 (stereo not drawn),-10.9%,-62.6*,-0.3%,-9.6%,3.4%,6.6%,-9.3%
N#Cc1ccccc1S(=O)(=O)N1CCN(C(=O)C2COc3ccccc3O2)CC1 (stereo not drawn),-16.5%,-51.8*,-10.0%,1.4%,-19.4%,-3.3%,-2.3%
